Assay [1] addresses T1, Aspartate--tRNA(Asp/Asn) ligase (Mycobacterium tuberculosis (strain ATCC 25618 / H37Rv)) (UniProt P9WFW3).
T1 sequence (whole entry): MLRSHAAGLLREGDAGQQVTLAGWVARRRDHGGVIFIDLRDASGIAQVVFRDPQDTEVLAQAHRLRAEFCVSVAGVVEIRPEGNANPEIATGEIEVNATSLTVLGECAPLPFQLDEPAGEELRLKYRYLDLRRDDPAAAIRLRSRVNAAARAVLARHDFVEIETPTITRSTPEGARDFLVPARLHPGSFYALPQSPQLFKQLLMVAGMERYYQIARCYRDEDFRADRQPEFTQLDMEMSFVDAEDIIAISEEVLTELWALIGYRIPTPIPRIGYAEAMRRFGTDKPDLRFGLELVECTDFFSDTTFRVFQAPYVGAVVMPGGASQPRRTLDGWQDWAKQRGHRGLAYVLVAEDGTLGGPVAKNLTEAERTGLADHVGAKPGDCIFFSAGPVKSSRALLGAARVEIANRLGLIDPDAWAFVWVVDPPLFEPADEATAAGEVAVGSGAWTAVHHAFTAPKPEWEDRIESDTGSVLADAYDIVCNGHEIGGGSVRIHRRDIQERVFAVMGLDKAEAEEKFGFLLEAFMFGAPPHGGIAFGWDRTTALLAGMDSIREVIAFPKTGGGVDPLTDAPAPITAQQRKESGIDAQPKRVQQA
The experiment in a line: Assay for Asp RNA synthetase-1 from Mycobacterium tuberculosis. The following applies: 30 µM. It is filed as functional. Also on record: scale not given: direction of the effect not stated beside the values.

In assay [2] the target is Shiga toxin 2 (Escherichia coli O157:H7) (UniProt P09385+P09386). The experiment in a line: E. coli 0.157:H7 Shiga Toxin SOP - stx2 screening assay. It is filed as functional. More on the design: scale not given: direction of the effect not stated beside the values. The following applies: 30 µM.

The structures appear in SMILES notation.

Regarding `Cn1ccnc1-c1cccc(NC(=O)NCCN2CCOCC2)c1`, the results for the Percent Effect in assay [1] and in assay [2] were 4.54% and -60.9%, respectively.
As to `Cc1n[nH]c(C)c1C1CCCN1C(=O)CNC(=O)C(C)(C)C` (stereo unspecified), the results for the Percent Effect in assay [1] and in assay [2] were 1.09% and -19.5%, respectively.
Regarding `Cn1cc(CN2CCn3cc(CNC(=O)C4CCC4)nc3C2)cn1`, the Percent Effect was 1.34% in assay [1] and -6.29% in assay [2].
For `Cc1cnn(CC2CN(CC(=O)N(C)Cc3cccs3)CCO2)c1` (stereo unspecified), the Percent Effect was -5.6% in assay [1] and -8.69% in assay [2].
Take `c1ccc(C[C@H]2CN(Cc3nccs3)CC[C@H]2OCC2CC2)cc1`: the Percent Effect was 3.93% in assay [1] and 16% in assay [2].
In the same order, the values of `COc1ccc(OCC(=O)NC(C)c2ccc(F)cc2)c(C(=O)O)c1` (stereo unspecified) are 0.691% and 12%.
On to `CS(=O)(=O)N1CCCC12CCCN(S(=O)(=O)c1ccc(F)cc1)C2` (stereo unspecified), for which the Percent Effect was -6.05% in assay [1] and 7.82% in assay [2].
With `COc1ccccc1CC1CCCN(CC(=O)N2CCOCC2)C1` (stereo unspecified), the Percent Effect in assay [1] is -1.41%; in assay [2] it was 16.7%.
In the same order, the values of `Cc1ccc(C(=O)N2CCO[C@H]3[C@@H](OCc4ccccn4)CC[C@@H]32)o1` are 6.63% and -6.16%.
In the same order, the values of `CN1CCC(c2cccc(Cc3ccc(F)cc3)n2)CC1` are -0.194% and -29.1%.
On to `Cc1ccoc1C(=O)N1C[C@H]2CCC[C@@]2(COCc2ccncc2)C1`, for which the Percent Effect in assay [1] is 6.22%; in assay [2] it was -14.5%.
With `CC1CCCN(C(=O)CCc2cccnc2)C1` (stereo unspecified), the Percent Effect was -4.28% in assay [1] and -0.0678% in assay [2].
Take `CN(C)C(=O)CC1CC2(CCN(CC3CC3)CC2)c2cc(F)ccc21` (stereo unspecified): the Percent Effect in assay [1] is 2.15%; in assay [2], -3.11%.
In the same order, the values of `CC(C)CN1CCC2(CCN(Cc3ccoc3)CC2)C1=O` are 6.3% and -11.6%.
For the molecule `FC1(F)CCN(Cc2ccccn2)CC12CCN(c1cccnc1)C2` (stereo unspecified), the Percent Effect in assay [1] was 1.08%; in assay [2], -6.96%.
For the molecule `Cc1cc(CN(C)C(=O)NCc2cccc(N3CCCC3=O)c2)no1`, the Percent Effect in assay [1] was -2.4%; in assay [2], -15%.
As to `Cc1nnc2n1CCN(C(=O)c1cn(-c3ccccc3Cl)nn1)C2`, the Percent Effect was -0.98% in assay [1] and -42.4% in assay [2].
`Cc1cnn(CC2CCCCN2C(=O)CN(C)C2CC2)c1` (stereo unspecified): the Percent Effect in assay [1] was 2.98%; in assay [2] it was -50.8%.
In the same order, the values of `CC(C(=O)Nc1ccc(N2CCCC2)nc1)n1ccnc1` (stereo unspecified) are 1.62% and -37.2%.
On to `CCS(=O)(=O)N1CCCc2ccc(NC(=O)Cc3ccc(F)cc3)cc21`, for which the results for the Percent Effect in assay [1] and in assay [2] were 3.34% and 7.51%, respectively.
Regarding `Cc1nc(N2CCCC2)nc2c1CCN(Cc1ccco1)CC2`, the Percent Effect in assay [1] was 8.76%; in assay [2], -55.7%.
In the same order, the values of `CCn1cc(CN2CCCC(c3[nH]ncc3S(C)(=O)=O)C2)cn1` (stereo unspecified) are -1.6% and -18.8%.
In the same order, the values of `COCCOc1ccccc1C(=O)N1CCCCC1c1nccs1` (stereo unspecified) are 4.67% and -6.36%.
Take `CC(NC(=O)c1nc(=O)[nH][nH]1)c1ccc(OCC2CC2)c(F)c1` (stereo unspecified): the Percent Effect in assay [1] was -2.07%; in assay [2] it was 5.49%.
`CSc1ccsc1C(=O)N1CCN(CC(C)(C)O)CC1`: the Percent Effect in assay [1] was 2.72%; in assay [2], -13.5%.
Regarding `CCC1c2ccsc2CCN1C(=O)NCc1ccccn1` (stereo unspecified), the values for the Percent Effect in assay [1] and in assay [2] were -0.144% and -4.32%, respectively.
On to `Cc1nc2cc(O)nn2c(C)c1CCC(=O)N(C)Cc1cscn1`, for which the Percent Effect is 8.09% in assay [1] and 4.66% in assay [2].
On to `CCn1nc(C)c2nnn(CC(=O)Nc3cccc(Cl)c3)c(=O)c21`, for which the Percent Effect was -0.523% in assay [1] and -43.6% in assay [2].
Turning to `CC(NC(=O)Nc1cc(F)ccc1N1CCCCC1)c1nncn1C` (stereo unspecified), the results for the Percent Effect in assay [1] and in assay [2] were -3.23% and 20.1%, respectively.
For the molecule `COCc1ccccc1CNc1nnc(C)c(C)c1C#N`, the figures for the Percent Effect in assay [1] and in assay [2] were 7.84% and 29.7%, respectively.
For the molecule `O=c1cc2c(nn1CN1CCN(c3ccccc3)CC1)CCC2`, the Percent Effect in assay [1] is 6.3%; in assay [2] it was -14%.
On to `Cn1cc(CN2CCCC3(CCN(c4nncs4)C3)C2)cn1` (stereo unspecified), for which the Percent Effect was 6.31% in assay [1] and -11.3% in assay [2].
For the molecule `COCC(=O)N1Cc2cnc(Cc3ccc(OC)cc3)nc2C1`, the Percent Effect in assay [1] is 2.73%; in assay [2], -8.2%.
As to `CCn1nc(C)c(CCNC(=O)C2CCCN(C(=O)N(C)C)C2)c1C` (stereo unspecified), the Percent Effect in assay [1] was -4.2%; in assay [2], 14.2%.
`CCOCCOC(C)C(=O)NCc1cn2cc(Br)ccc2n1` (stereo unspecified): the Percent Effect is 1.62% in assay [1] and -14.8% in assay [2].
In the same order, the values of `O=C(c1ccc[nH]1)N1CCC2(CC1)C(=O)Nc1ccccc12` are -1.68% and 16.7%.
In the same order, the values of `CNC(=O)CN1CCCC12CCN(C(=O)c1ccc(F)cc1)CC2` are -5.42% and -14.4%.
For `Cc1n[nH]c(C)c1C1COCCN1C(=O)c1cc(Cl)c[nH]1` (stereo unspecified), the Percent Effect was 2.63% in assay [1] and -24.9% in assay [2].
As for `Cc1noc([C@@]23CCO[C@@H]2CCN(C(=O)C2CCOCC2)C3)n1`, the Percent Effect in assay [1] was 0.117%; in assay [2], -4.33%.
`CCOc1ccnc(N2CCN(C(=O)c3cccc(C#N)c3)CC2)n1`: the Percent Effect in assay [1] was -3.26%; in assay [2], 40.5%.
In the same order, the values of `CCCNC(=O)C(C)n1cc(Br)cn1` (stereo unspecified) are 5.47% and -46.7%.
For the molecule `O=C(CCC1CCCC1)N1CCC(c2ncc3c(n2)CCNC3)CC1`, the Percent Effect in assay [1] was -3.47%; in assay [2], -54.5%.
In the same order, the values of `COCC(NC(=O)c1ccc[nH]1)c1cccc(C(F)(F)F)c1` (stereo unspecified) are -2.7% and -17.9%.
In the same order, the values of `Cc1nc(NC(=O)CN2CCc3c(nc(C(C)C)n3C)C2)sc1C` are -4.32% and 5.46%.
For the molecule `Cn1cnnc1C1CCCN(C(=O)c2cc(Cl)c3c(c2)OCO3)C1` (stereo unspecified), the Percent Effect in assay [1] was -5.25%; in assay [2] it was -2.91%.
For the molecule `CCCc1nc(CN2CCN(Cc3noc(CCC)n3)CC2)no1`, the Percent Effect is -5.2% in assay [1] and -39.2% in assay [2].
With `Cn1ncc(C(=O)N2CCCC(n3cccn3)C2)c1C1CC1` (stereo unspecified), the Percent Effect in assay [1] was 3.87%; in assay [2], -7.05%.
Consider `CC(C)NC(=O)COc1nc(C(C)C)no1`, for which the Percent Effect in assay [1] was -2.64%; in assay [2], -17.3%.
Take `Cc1ccc(NC2CCN(C(=O)c3cccc4ncccc34)CC2)nn1`: the figures for the Percent Effect in assay [1] and in assay [2] were 3.98% and -2.02%, respectively.
On to `CN(Cc1ccccn1)C1CC2(CCN(Cc3cccnc3)CC2)C1`, for which the Percent Effect in assay [1] is -2.75%; in assay [2], -14.8%.
On to `Cc1ccc(N(CC(=O)c2ccc(Br)cc2)C2=NCCCCC2)cc1`, for which the Percent Effect in assay [1] is 0.479%; in assay [2] it was -13.7%.
For the molecule `CC(=O)N1CCC2(CCCN(Cc3ccc(Cl)c(C(F)(F)F)c3)C2)C1` (stereo unspecified), the figures for the Percent Effect in assay [1] and in assay [2] were 6.54% and 4.87%, respectively.
Turning to `Cc1nc(C(=O)N2CCCC(n3cncn3)C2)cs1` (stereo unspecified), the Percent Effect in assay [1] is -3.48%; in assay [2], 1.3%.
On to `Cc1ncc(-c2nc3cc(S(=O)(=O)N4CCCC4)ccc3n2C)cn1`, for which the Percent Effect in assay [1] amounted to 6.27%; in assay [2], 0.802%.
`c1cnn(CCNCc2nnc(C3CC3)o2)c1`: the Percent Effect in assay [1] was -0.343%; in assay [2] it was -28.3%.
In the same order, the values of `COCCc1noc(CN(C)C(=O)c2cccc(N3CCCC3=O)c2)n1` are 3.06% and 3.89%.
In the same order, the values of `COC(=O)CN1CC(c2nc(Cc3ccccc3)no2)C1` are -4.57% and -14.5%.
On to `O=C1CC2(CCN(S(=O)(=O)c3cccs3)C2)CN1c1ccccc1` (stereo unspecified), for which the Percent Effect was determined as 3.64% in assay [1] and 7.29% in assay [2].
Regarding `CCc1nc(CN2CCCN(C(=O)c3cnc[nH]3)CC2)cs1`, the figures for the Percent Effect in assay [1] and in assay [2] were -2.77% and -5.89%, respectively.
Turning to `CN(C(=O)Cc1ccc(NC(=O)NC2CCC2)cc1)c1ccccc1`, the Percent Effect in assay [1] was -0.27%; in assay [2], -9.88%.
In the same order, the values of `CCn1cnnc1C1CCN(C(=O)COc2ccccc2)CC1` are -1.18% and -10%.
Consider `Cc1nc(N2CCN(C(=O)c3ccc(O)cc3)CC2)c2cnn(C)c2n1`, for which the Percent Effect was -1.05% in assay [1] and 3.77% in assay [2].
Regarding `CC(C)n1ccc(-c2cc(C(=O)N3CCCC3)c3ccccn23)n1`, the Percent Effect in assay [1] is 2.64%; in assay [2] it was -41.4%.
In the case of `Cc1occc1C(=O)N1CCC2(CC1)C(c1cnn(C)c1)CC(=O)N2C` (stereo unspecified), the figures for the Percent Effect in assay [1] and in assay [2] were 2.49% and -8.78%, respectively.
In the same order, the values of `CN1N=C(C(=O)Nc2cc(F)ccc2OCC2CCCO2)CCC1=O` (stereo unspecified) are -1.12% and 5.1%.
In the same order, the values of `CC(C)c1ncc2c(n1)CN(Cc1ccc(C(N)=O)cc1)CC2` are -0.3% and -42.6%.
Turning to `CC(=O)NCc1ccc(C(=O)N2CCCC2c2cnn(C)c2)o1` (stereo unspecified), the Percent Effect in assay [1] worked out at 1.21%; in assay [2], 21.1%.
In the same order, the values of `Cc1cc(C(=O)N2CC[C@@H]3CN(S(C)(=O)=O)CCO[C@@H]3C2)c(C)o1` are 2.19% and 1.92%.
On to `Cc1nc(CN(C)C2CCN(Cc3ccc4ccccc4n3)C2)no1` (stereo unspecified), for which the results for the Percent Effect in assay [1] and in assay [2] were 3.73% and -68.9%, respectively.
In the same order, the values of `CC(CN1CCN(C)CC1)NC(=O)c1cc(Cl)c2c(c1)OCO2` (stereo unspecified) are 3.29% and -0.562%.
For the molecule `Cc1cc(C)n(CC2CCCCN2C(=O)c2ccc3nncn3c2)n1` (stereo unspecified), the Percent Effect in assay [1] is -3.1%; in assay [2], 14.5%.
Consider `Cc1ccc(F)cc1C(=O)N1C[C@@H](CN2CCOCC2)[C@@H](CO)C1`, for which the Percent Effect in assay [1] was -3.12%; in assay [2], 19.3%.
As to `O=C(NCc1ccccn1)[C@@H]1CCO[C@@H]2CCN(Cc3ccoc3)C[C@H]21`, the Percent Effect in assay [1] was 7.04%; in assay [2] it was 4.93%.
